Source: PubChem BioAssay (Tox21)
Values joined by “and” are separate entries in the source; they are usually repeats but may differ in a detail not shown here. Equal values may be shown once. Records with an inconclusive call do not appear. A call without a number means that no potency is given here. Where a structure was tested more than once in an assay, its records may differ in their call. Active and inactive are the calls of the source. Unless noted, calls come from the whole dose curve; as a rule, active = well fitted cell-killing curve with a large enough effect in the repeat runs; inconclusive = weak or mixed curves, or effect the other way; inactive = flat fitted curve, though single readings scatter.

System: not listed separately
Test: qHTS assay to identify small molecule agonists of the androgen receptor (AR) signaling pathway in the presence of an antagonist - cell viability counter screen (AID 1259379); note: nearly all actives have a fitted effect of over 25% in size; note: potency is the fitted concentration of half-maximal effect
Conditions: MDA-kb2 viability, CellTiter-Fluor, 16 h; series mostly up to 92.4 µM
How it was run: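 Seed MDA-kb2 at 3,000 cells/well; incubate 5 hr, 37C, 0% CO2. Add nilutamide to 3.0uM final, then pin compounds at 15 concentrations. Incubate 16 hr. Add CellTiter-Fluor at 15 hr, read fluorescence after 1 hr.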

Compound | Potency
CC(=O)Oc1ccccc1C(=O)O | inactive
COc1ccccc1O | inactive
COCCOCCOC | inactive
COCC(C)N (stereo not given) | inactive
NCCNc1cccc2ccccc12 | 54.4 µM (active) and 59.6 µM (active) and inactive
C/C=C/c1ccc(O)c(OC)c1 | inactive
Cc1cccc(Nc2cc(Cl)nc(SCC(=O)O)n2)c1C | inactive
CCCCCCCCCCCCCC(=O)OC(C)C | inactive
COc1cc(C=O)ccc1O | inactive
COc1ccc(C(=O)c2ccccc2)c(O)c1 | inactive
C1CNCCN1 | inactive
COc1cc(O)c(C(=O)c2ccccc2)cc1S(=O)(=O)O | inactive
COc1ccc(O)cc1 | inactive
CC(O)COc1ccccc1 (stereo not given) | inactive
NC(N)=NC(N)=NCCc1ccccc1 | 48.3 µM (active) and 54.5 µM (active) and 26.6 µM (active)
CC1=NN(c2ccccc2)C(=O)C1 | inactive
O=c1c(-c2ccc(O)cc2)coc2cc(O)cc(O)c12 | inactive
NC(=O)N1c2ccccc2C=Cc2ccccc21 | inactive
Cc1cccc(C)c1O | inactive
NC(=O)N/N=C/c1ccc([N+](=O)[O-])o1 | inactive
C[C@]12CC[C@@H]3c4ccc(O)cc4C[C@@H](CCCCCCCCCS(=O)CCCC(F)(F)C(F)(F)F)[C@H]3[C@@H]1CC[C@@H]2O (stereo not given in full) | inactive
CC(=O)c1ccc(S(=O)(=O)NC(=O)NC2CCCCC2)cc1 | inactive
CN(C)Cc1cc(CN(C)C)c(O)c(CN(C)C)c1 | inactive
Cc1ccc(O)c(-n2nc3ccccc3n2)c1 | inactive
COC(=O)c1ccc(O)cc1 | inactive
c1ccc2[nH]c(-c3cscn3)nc2c1 | inactive
O=C1OC(c2ccc(O)cc2)(c2ccc(O)cc2)c2ccccc21 | inactive
OCCCc1ccccc1 | inactive
NC(=O)OCC(COC(N)=O)c1ccccc1 | inactive
COc1cc2c(c(OC)c1OC)-c1ccc(OC)c(=O)cc1[C@@H](NC(C)=O)CC2 | inactive

System: not listed separately
Test: qHTS assay to identify small molecule agonists of the estrogen receptor beta (ER-beta) signaling pathway - cell viability counter screen (AID 1259380); note: nearly all actives have a fitted effect of over 30% in size; note: potency is the fitted concentration of half-maximal effect
Conditions: ER-beta-bla HEK293T viability, CellTiter-Glo luminescence, 16 h; series mostly up to 92.4 µM
How it was run: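 CellTiter-Glo read, 30 min RT, same wells as bla assay; cells ER-beta-UAS-bla HEK293T; 16 hr compound, 37C; medium 2% charcoal-stripped FBS.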

Compound | Potency
CC(=O)Oc1ccccc1C(=O)O | inactive
COc1ccccc1O | inactive
COCCOCCOC | inactive
COCC(C)N (stereo not given) | inactive
NCCNc1cccc2ccccc12 | 54.4 µM (active) and 59.6 µM (active)
C/C=C/c1ccc(O)c(OC)c1 | inactive
Cc1cccc(Nc2cc(Cl)nc(SCC(=O)O)n2)c1C | inactive
CCCCCCCCCCCCCC(=O)OC(C)C | inactive
COc1cc(C=O)ccc1O | inactive
COc1ccc(C(=O)c2ccccc2)c(O)c1 | inactive
C1CNCCN1 | inactive
COc1cc(O)c(C(=O)c2ccccc2)cc1S(=O)(=O)O | inactive
COc1ccc(O)cc1 | inactive
CC(O)COc1ccccc1 (stereo not given) | inactive
NC(N)=NC(N)=NCCc1ccccc1 | inactive
CC1=NN(c2ccccc2)C(=O)C1 | inactive
O=c1c(-c2ccc(O)cc2)coc2cc(O)cc(O)c12 | 13.7 µM (active)
NC(=O)N1c2ccccc2C=Cc2ccccc21 | inactive
Cc1cccc(C)c1O | inactive
NC(=O)N/N=C/c1ccc([N+](=O)[O-])o1 | inactive
C[C@]12CC[C@@H]3c4ccc(O)cc4C[C@@H](CCCCCCCCCS(=O)CCCC(F)(F)C(F)(F)F)[C@H]3[C@@H]1CC[C@@H]2O (stereo not given in full) | 9.68 µM (active) and 14.3 µM (active) and 8.41 µM (active)
CC(=O)c1ccc(S(=O)(=O)NC(=O)NC2CCCCC2)cc1 | inactive
CN(C)Cc1cc(CN(C)C)c(O)c(CN(C)C)c1 | inactive
Cc1ccc(O)c(-n2nc3ccccc3n2)c1 | inactive
COC(=O)c1ccc(O)cc1 | inactive
c1ccc2[nH]c(-c3cscn3)nc2c1 | inactive
O=C1OC(c2ccc(O)cc2)(c2ccc(O)cc2)c2ccccc21 | 54.1 µM (active) and inactive
OCCCc1ccccc1 | inactive
NC(=O)OCC(COC(N)=O)c1ccccc1 | inactive
COc1cc2c(c(OC)c1OC)-c1ccc(OC)c(=O)cc1[C@@H](NC(C)=O)CC2 | 27 µM (active) and inactive

Target: Androgen receptor (Homo sapiens) (UniProt P10275)
Test: qHTS assay to identify small molecule agonists of the androgen receptor (AR) signaling pathway in the presence of an antagonist (AID 1259381; calls by dose curve; note: nearly all actives have a fitted effect of over 15% in size)
Conditions: MDA-kb2 MMTV-luciferase, AR agonist + nilutamide, 16 h; series mostly up to 92.4 µM
How it was run: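 Test compounds at 15 concentrations were incubated for 16hr with MDA-kb2 reporter cells in presence of 3.0uM nilutamide (final). Signal: ONE-Glo luciferase luminescence.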

Sequence of Androgen receptor (Homo sapiens) (P10275 whole entry, looked up): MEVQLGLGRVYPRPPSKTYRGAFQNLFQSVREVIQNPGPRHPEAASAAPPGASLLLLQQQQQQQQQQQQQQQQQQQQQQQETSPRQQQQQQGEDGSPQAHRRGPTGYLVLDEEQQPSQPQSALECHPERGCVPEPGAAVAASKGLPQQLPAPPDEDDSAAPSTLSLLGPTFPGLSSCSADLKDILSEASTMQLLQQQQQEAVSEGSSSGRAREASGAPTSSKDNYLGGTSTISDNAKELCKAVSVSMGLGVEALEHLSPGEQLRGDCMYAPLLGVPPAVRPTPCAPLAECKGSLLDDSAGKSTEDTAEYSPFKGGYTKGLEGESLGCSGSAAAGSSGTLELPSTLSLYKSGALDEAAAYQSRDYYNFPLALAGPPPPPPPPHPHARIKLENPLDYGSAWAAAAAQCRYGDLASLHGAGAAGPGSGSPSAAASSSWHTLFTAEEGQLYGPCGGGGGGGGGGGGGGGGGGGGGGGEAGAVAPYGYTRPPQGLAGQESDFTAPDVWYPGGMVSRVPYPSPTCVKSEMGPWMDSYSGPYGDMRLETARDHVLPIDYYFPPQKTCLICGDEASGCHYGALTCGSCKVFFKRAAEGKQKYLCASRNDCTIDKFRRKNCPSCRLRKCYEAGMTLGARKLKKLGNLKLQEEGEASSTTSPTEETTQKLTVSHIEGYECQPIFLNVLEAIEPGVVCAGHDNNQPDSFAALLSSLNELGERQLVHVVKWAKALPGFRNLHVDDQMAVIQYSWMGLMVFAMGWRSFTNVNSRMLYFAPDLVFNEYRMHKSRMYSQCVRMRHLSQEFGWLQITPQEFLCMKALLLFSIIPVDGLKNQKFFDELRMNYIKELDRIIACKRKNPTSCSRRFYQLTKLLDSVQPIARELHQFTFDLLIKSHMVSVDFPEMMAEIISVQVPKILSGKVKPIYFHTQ

Compound | outcome
CC(=O)Oc1ccccc1C(=O)O | inactive
COCCOCCOC | inactive
COCC(C)N (stereo not given) | inactive
NCCNc1cccc2ccccc12 | inactive
Cc1cccc(Nc2cc(Cl)nc(SCC(=O)O)n2)c1C | inactive
CCCCCCCCCCCCCC(=O)OC(C)C | inactive
COc1cc(C=O)ccc1O | inactive
COc1ccc(C(=O)c2ccccc2)c(O)c1 | inactive
COc1cc(O)c(C(=O)c2ccccc2)cc1S(=O)(=O)O | inactive
COc1ccc(O)cc1 | inactive
CC(O)COc1ccccc1 (stereo not given) | inactive
O=c1c(-c2ccc(O)cc2)coc2cc(O)cc(O)c12 | inactive
Cc1cccc(C)c1O | inactive
C[C@]12CC[C@@H]3c4ccc(O)cc4C[C@@H](CCCCCCCCCS(=O)CCCC(F)(F)C(F)(F)F)[C@H]3[C@@H]1CC[C@@H]2O (stereo not given in full) | inactive
CC(=O)c1ccc(S(=O)(=O)NC(=O)NC2CCCCC2)cc1 | inactive
CN(C)Cc1cc(CN(C)C)c(O)c(CN(C)C)c1 | inactive
c1ccc2[nH]c(-c3cscn3)nc2c1 | inactive
O=C1OC(c2ccc(O)cc2)(c2ccc(O)cc2)c2ccccc21 | inactive
NC(=O)OCC(COC(N)=O)c1ccccc1 | inactive
COc1cc2c(c(OC)c1OC)-c1ccc(OC)c(=O)cc1[C@@H](NC(C)=O)CC2 | inactive
